# Reference: PubChem BioAssay (EPA / NIEHS)
# Several values for one entry are separate records, joined by “and”; a condition that tells them apart may be missing. Identical values can stand only once. Activity calls are given as the source filed them. The calls were made as follows: active = hit-call score of the fitted dose curve at least 0.9, where 1 is the maximum; inactive = score below 0.9.
# Read-out: CD40, CD40 (gene 958)
# Experiment: BSK_LPS_CD40: BioMAP Diversity Plus: LPS Assay for CD40 Biomarker Activity (AID 2283076)
# Details: primary human HUVEC with PBMC; actives raise or lower the signal
# Experimental: BSK_LPS is a cell-based, multiplexed-readout assay that uses umbilical vein endothelium and peripheral blood mononuclear cells, a human vascular primary cell co-culture, with measurements taken at 24 hours after chemical dosing in a 96-well plate.BSK_LPS_CD40 is an assay component measured in the BSK_LPS assay. It measures CD40 antibody related to regulation of gene expression using ELISA technology.Data from the assay component BSK_LPS_CD40 was analyzed into 1 assay endpoint. This assay endpoint, BSK_LPS_CD40, was analyzed with bidirectional fitting relative to DMSO as the negative control and baseline of activity. Using a type of binding reporter, gain or loss-of-signal activity can be used to understand changes in the signaling as they relate to the gene CD40. Furthermore, this assay endpoint can be referred to as a primary readout, because this assay has produced multiple assay endpoints where this one serves a signaling function. To generalize the intended target to other relatable targets, this assay endpoint is annotated to the cytokine intended target family, where the subfamily is inflammatory factor.
# The levels of cell surface (or secreted, indicated by the prefix "s") biomarker endpoints were measured by ELISA. Overt cytotoxicity to cells in confluent adherent cultures (all systems other than the BT system) was assessed by measuring total protein levels using sulforhodamine B (SRB) staining in parallel cultures at the time of biomarker measurements, indicated as SRB endpoints. For proliferation assays for adherent cell types, individual cell types are cultured at sub-confluence and relative cell numbers quantified by SRB staining at time points optimized for each system (48 h: 3C and CASM3C systems; 72 h: BT and HDF3CGF systems; 96 h: SAg system). SRB was performed by staining cells with 0.1% SRB after fixation with 10% TCA and reading wells at 560 nm.Viability and proliferation of PBMC (T cells) was quantified by Alamar Blue reduction for the SAg and BT systems. For PBMC viability (referred to as PBMC Cytotoxicity within the assay endpoint names), cells were plated (75,000/well in a 96-well plate) and then chemical samples added for 1 h before addition of activators, SEB and TSST-1 (20 ng/mL final concentration each). Cells were incubated for 90 h. Then, Alamar Blue (20 uL/well) (Invitrogen, Cat DAL1100) was added for 6 h, and the plates were read with a fluorescence microplate reader at 546/580 nm (excitation/emission). For PBMC proliferation, cells were plated and activated as above but incubated for only 16 h prior to addition of Alamar Blue. Plates were read after 6 h.
SMILES,outcome,AC50
C[C@]12CC[C@@H]3c4ccc(O)cc4C[C@@H](CCCCCCCCCS(=O)CCCC(F)(F)C(F)(F)F)[C@H]3[C@@H]1CC[C@@H]2O (stereo not given in full),inactive,
CSC(=O)c1cccc2nnsc12,inactive,
COC(=O)c1ccc(CNS(C)(=O)=O)cc1S(=O)(=O)NC(=O)Nc1nc(OC)cc(OC)n1,inactive,
CCCOC(=O)c1ccc(C(=O)OCCC)nc1,inactive,
O=C(O)c1ccccc1,inactive,
N#CSCSc1nc2ccccc2s1,,1.9 µM (active) and 5.14 µM (active)
CCCN(CCC)C(=O)SCC,inactive,
CCCCC(CC)CN1C(=O)C2C3C=CC(C3)C2C1=O (stereo not given),,11.6 µM (active)
CC(C)(c1ccc(O)cc1)c1ccc(O)cc1,inactive,
c1ccc2[nH]c(-c3cscn3)nc2c1,inactive,
COC(=O)c1ccccc1S(=O)(=O)NC(=O)Nc1nc(OC(F)F)cc(OC(F)F)n1,inactive,
CC1(C)C(C=C(Cl)Cl)C1C(=O)OCc1cccc(Oc2ccccc2)c1 (stereo not given),inactive,
CCC(C)OC(=O)N1CCCCC1CCO (stereo not given),inactive,
C#CCOC(=O)[C@@H](C)Oc1ccc(Oc2ncc(Cl)cc2F)cc1,inactive,
S=C(S)NCCNC(=S)S.[Mn+2].[S-]C([S-])=NCCN=C([S-])[S-].[Zn+2],inactive,
CCCOC(=O)NCCCN(C)C,inactive,
O=C(Nc1ccc([N+](=O)[O-])cc1Cl)c1cc(Cl)ccc1O,,0.161 µM (active)
O=C(c1ccc(O)cc1O)c1ccc(O)cc1O,inactive,
S=C([S-])NCCNC(=S)[S-].[Mn+2],inactive,
N[C@@H](Cc1cc(I)c(Oc2ccc(O)c(I)c2)c(I)c1)C(=O)O,inactive,

SMILES,outcome,AC50
O=C(c1ccccc1)C1CCCCC1,inactive,
CCCCC(CC)COC(=O)c1ccccc1C(=O)O (stereo not given),inactive,
COC(=O)c1ccccc1C(=O)O,inactive,
COC(=O)c1c(Cl)nn(C)c1S(=O)(=O)NC(=O)Nc1nc(OC)cc(OC)n1,inactive,
CCCCCOC(=O)COc1cc(N2C(=O)C3=C(CCCC3)C2=O)c(F)cc1Cl,,16 µM (active)
COc1nc(C)nc(NC(=O)NS(=O)(=O)c2ccccc2OCCCl)n1,inactive,
C#C[C@]1(O)CC[C@H]2[C@@H]3CCC4=CC(=O)CC[C@@H]4[C@H]3CC[C@@]21CC,inactive,
CCOC(=O)[C@H](C)Oc1ccc(Oc2nc3ccc(Cl)cc3o2)cc1,inactive,
CN(C)C(=O)Nc1ccc(Cl)c(Cl)c1,inactive,
CCCCOCCOCCOCc1cc2c(cc1CCC)OCO2,,20 µM (active)
CC(C)(C)[C@@H](O)[C@@H](Cc1ccc(Cl)cc1)n1cncn1,inactive,
CCOC(=O)C(C)Oc1ccc(Oc2nc3ccc(Cl)cc3o2)cc1 (stereo not given),inactive,
OB(O)O,inactive,
CCCCOC(=O)C(C)Oc1ccc(Oc2ccc(C(F)(F)F)cn2)cc1 (stereo not given),inactive,
CCOC(=O)COc1cc(-n2ncc(C(F)(F)F)c(C)c2=O)c(F)cc1Cl,inactive,
CCN(CC)C(=O)c1cccc(C)c1,inactive,
O=C(O)C1(C(=O)Nc2ccc(Cl)cc2Cl)CC1,inactive,
CC(=O)S[C@@H]1CC2=CC(=O)CC[C@]2(C)[C@H]2CC[C@@]3(C)[C@@H](CC[C@@]34CCC(=O)O4)[C@H]12,,25 µM (active)
CC(=O)[C@H]1CC[C@H]2[C@@H]3CCC4=CC(=O)CC[C@]4(C)[C@H]3CC[C@]12C,,20 µM (active)
C=CCOC(Cn1ccnc1)c1ccc(Cl)cc1Cl (stereo not given),,22.2 µM (active)
